The full list was thinned out, with hits kept by preference.
GluA2 TARP mod = GluA2-stargazin AMPA receptor complex modulation; HEK293 GluA2+stargazin, membrane potential dye (FDSS), glutamate EC50; hits were called plate by plate, in both directions; O88602+P19491; AID 1259245; actives 3.5% (n = 40,000); calls only at 30 µM;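 active = any of four per-well response measures lying three or more SD from its plate-wide compound average, in either direction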
GIRK2 act = Activates human GIRK2-containing potassium channels | P48051 | activation (% efficacy), % for hits at 37.5 µM | HEK293 GIRK2/NPY4 cells, thallium flux fluorescence | 34,000 tested, under 10 active;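 active = primary screen hit, no activity in plain HEK293 cells, and in GIRK2-only cells above 5% efficacy rising with concentration; inactive = the rest, including fluorescent compounds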;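 also: efficacy is normalized control-subtracted fluorescence 15 s after thallium addition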
Target sequence (P48051 whole entry, looked up): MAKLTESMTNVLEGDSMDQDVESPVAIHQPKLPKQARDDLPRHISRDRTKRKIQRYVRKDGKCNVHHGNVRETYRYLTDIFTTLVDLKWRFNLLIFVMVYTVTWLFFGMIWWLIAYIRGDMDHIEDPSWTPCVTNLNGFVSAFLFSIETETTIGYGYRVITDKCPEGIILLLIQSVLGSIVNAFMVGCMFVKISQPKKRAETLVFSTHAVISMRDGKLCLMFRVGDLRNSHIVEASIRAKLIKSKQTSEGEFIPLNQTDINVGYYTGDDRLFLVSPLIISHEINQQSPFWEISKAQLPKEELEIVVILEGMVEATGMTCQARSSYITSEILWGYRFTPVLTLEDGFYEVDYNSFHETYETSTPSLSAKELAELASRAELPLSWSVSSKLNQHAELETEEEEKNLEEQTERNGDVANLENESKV
Numbers without * were called inactive; i = inactive; . = no result shown; + = active, no number.

SMILES	GluA2 TARP mod	GIRK2 act
O=C(Cn1nc(-c2cccnc2)ccc1=O)Nc1nc2ccccc2[nH]1	+	i
Nc1ccc(N2CCN(c3c(F)c(F)c(F)c(F)c3F)CC2)c(Cl)c1	i	.
Cc1noc(C2CN(S(=O)(=O)c3cccs3)C2)n1	i	i
CCC(=O)NCCOc1ccc(-c2cccs2)nn1	i	i
COc1cccc(S(=O)(=O)NCC(O)(c2ccccc2)C2CC2)c1 (centres undefined)	i	i
Cc1cc(C)n(-c2ccc(N3CCN(C(=O)COc4ncccn4)CC3)nn2)n1	.	i
CCC(CC)C(=O)NCCNc1ccc(Nc2cccc(C)n2)nn1	+	i
CCc1nnc(NS(=O)(=O)c2ccc(NC(=O)c3ccc([N+](=O)[O-])o3)cc2)s1	i	.
O=C(CCS(=O)(=O)c1ccccc1)N(CCN1CCOCC1)c1nc2c(F)cc(F)cc2s1	i	.
COC(=O)c1sccc1S(=O)(=O)N(CC(=O)Nc1ccccc1OC)c1ccc(Cl)cc1	+	.
Cc1nn(C2CCS(=O)(=O)C2)c2nc(-c3ccco3)cc(C(=O)NCc3ccco3)c12 (centres undefined)	i	i
COc1cccc(NC(=O)NCCNc2ccc(Nc3ccccn3)nn2)c1	i	i
COCCn1c(=NC(=O)CS(=O)(=O)c2ccc(OC)cc2)sc2cc(F)cc(F)c21	i	i
CCCNC(=O)CCCCn1c(=O)c2ccccc2n(CC(=O)Nc2cccc(OC)c2)c1=O	i	.
CCn1nccc1C(=O)Nc1sc2c(c1C(N)=O)CCN(C(C)=O)C2	i	i
Cc1nc(NCCNC(=O)Nc2ccc(F)c(Cl)c2)cc(N2CCCC2)n1	.	i
Cn1nc(-c2ccccc2)cc1C(=O)Nc1cccc(-c2cnc3n2CCC3)c1	+	i
O=C(NCC1CCN(C(=O)COc2ccccc2)CC1)Nc1ccccc1F	i	i
C=CCn1c(SCC(=O)NCC2CCCO2)nc2scc(-c3ccc(Cl)cc3)c2c1=O (centres undefined)	i	i
COc1ccc(NC(=O)CSc2nc3ccccc3nc2N2CCOCC2)cc1	i	i
Cc1noc(C2CN(C(=O)c3csc(-c4ccccc4)n3)C2)n1	i	i
O=C(/C=C/c1ccccc1)N1CCN(c2ccc(N3CCN(CCO)CC3)nn2)CC1	i	i
Cc1ccc(-c2nnc(NC(=O)C3=COCCO3)o2)cc1C	i	i
COc1nn(C)cc1C(=O)Nc1ccc2c(c1)N(C(=O)c1ccco1)CC2	+	i
Cc1cccc(Nc2ccc(N3CCN(C(=O)C(C)(C)C)CC3)nn2)n1	.	i
SMILES	GluA2 TARP mod	GIRK2 act
CC(=O)c1ccc(NC(=O)CSc2ncc(S(=O)(=O)c3ccc(Cl)s3)c(N)n2)cc1	i	i
COc1ccc(S(=O)(=O)Nc2nc(CCC(=O)NCc3ccc(F)cc3)cs2)cc1	i	i
COc1ccc(S(=O)(=O)N2CCCCCC2)c(C)c1C	i	.
O=[N+]([O-])c1cccc(S(=O)(=O)NCC2COC3(CCCCC3)O2)c1 (centres undefined)	+	i
COC(=O)c1c2c(nc3c1c(-c1ccco1)nn3C1CCS(=O)(=O)C1)CCC2 (centres undefined)	.	i
COc1cc(S(=O)(=O)Nc2cccc3cn[nH]c23)c(OC)cc1Cl	i	.
O=C1CC(c2nc3ccccc3n2Cc2ccccc2)CN1Cc1ccccc1 (centres undefined)	+	.
CCC(C)NC(=O)Cn1cnc2c(sc3nc(C)cc(C)c32)c1=O (centres undefined)	+	i
CC(C)CCN1C(=O)C(C)(C)COc2ccc(NC(=O)COc3ccc(Cl)cc3)cc21	i	.
O=S(=O)(NCC(O)(c1ccccc1)C(F)(F)F)c1ccccc1Cl (centres undefined)	i	i
Cc1cc(N2CCN(CC#N)CC2)n2nc(C(F)(F)F)c(-c3ccccc3)c2n1	i	i
O=C(Nc1ccc2ncsc2c1)c1ccc(S(=O)(=O)N2CCOCC2)cc1	i	i
COc1cc(C(=O)Nc2cccc(-c3ccc(=O)n(C)n3)c2)cc(OC)c1OC	i	i
COc1ccc(C(=O)Nc2nnc(-c3cc(C)nn3C)o2)cc1OC	.	i
COc1ccc2nc(N(CCN3CCOCC3)C(=O)c3ccc(Cl)s3)sc2c1	+	.
O=C(NCC1CCN(C(=O)c2cc3ccccc3o2)CC1)c1cc(-c2ccccc2)on1	+	i
COc1ccc(S(=O)(=O)Nc2nc(CCC(=O)Nc3ccc4c(c3)OCO4)cs2)cc1	i	i
CCOC(=O)c1ccccc1NC(=O)Cn1cc(-c2ccccc2)c2ncn(CCOC)c(=O)c21	+	i
CC(=O)OCCCCn1c(COc2ccccc2)nc2ccccc21	+	i
CC1(C)C(=O)NCCN1C(=O)c1ccco1	+	i
COC(=O)c1sc2ccccc2c1S(=O)(=O)N(C)CC(=O)Nc1c(C)cccc1C	i	i

Screening results as filed in PubChem BioAssay.
